Measured values reported in PubChem BioAssay (NCATS).
Records with an inconclusive call do not appear. Calls of active or inactive are those of the source. Calls come from the whole dose curve; as a rule, active = well fitted inhibition curve with a large enough effect; inconclusive = small, poorly fitted or top-dose-only effect; inactive = no such curve, though single readings can be large or run the other way.

Assay: BET inhibitor-based combinations targeting novel dependencies in MECOM-rearranged (r) AML: HNT-34 cell line (AID 2202234); note: nearly all actives have a fitted effect of over 35% in size;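 for viability (% of control): plate controls were vehicle wells for no effect and cell-free wells for full effect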
Conditions: HNT-34 AML viability, CellTiter-Glo luminescence, 48 h; series mostly up to 46 µM; viability (% of control): at the top concentration
From the text: Ecotropic viral insertion site 1 (EVI1) is located on chromosome 3q26.2 as part of the MECOM (MDS and EVI1 complex) locus. Under normal hematopoiesis, EVI1 is a regulator of hematopoietic stem cell maintenance and self-renewal and EVI1 levels decrease as the cells differentiate. In approximately 5-10% of de novo acute myeloid leukemia (AML) EVI1 is aberrantly expressed, including Chromosomal inv(3)(q21;q26.2) or t(3;3)(q21;q26.2) alterations (MECOM-r) that account for about 50% of AML with EVI1 overexpression 31. AMLs with high levels of EVI1 have a poor prognosis and an overall survival time averaging between 10-14 months. EVI1 overexpression confers resistance in leukemia cells, highlighting the need to develop new targeted therapies for EVI1 overexpressing AMLs. Here, we performed an unbiased chemical drug screening by evaluating the single agent activity of a collection of 2,480 oncology-focused, approved and investigational drugs (NCATS Mechanism Interrogation Plates, MIPE v5.0) against a panel of seven AML cell lines. These included four MECOM-r cell-lines (AML-191, AML-194, UCSD-AML1 and HNT-34) and three non-MECOM-r AMLs (MV4-11, OCI-AML3 and SET-2). Exploiting the mechanistic redundancy built in the library, we identified target-level sensitivities in MECOM-r AML cells and relative activity as compared to other AML subtypes.
A collection of 2480 mechanistically annotated dugs (MIPE v5.0) was used to screen four 3q26.2 rearranged AML cell lines and three non-3q26.2 rearranged AML cell lines. This library purposely exploits redundancy by including multiple inhibitors of key onco-targets, while simultaneously encompassing mechanistic diversity, targeting more than 800 distinct mechanisms of action. Briefly, cells were seeded in 5 uL of growth media using a Multidrop Combi dispenser into 1536 well white polystyrene tissue culture treated plates (Corning) at a density of 500cells/well. For each cell-line, for each of the 2480 drugs in MIPE v5.0 library, an 11-point dose curve was generated via a 1536 pin-tool. Plates were incubated for 48 hr at standard incubator conditions, covered by a stainless steel gasketed lid to prevent evaporation. Cell viability was determined by luminescence based, Cell Titer Glo assay (Promega). In detail, 3 uL of Cell Titer Glo were added to each well and plates were incubated at room temperature for 15 min with a stainless-steel lid in place. Luminescence readings were taken using a Viewlux (PerkinElmer) with a 2 s exposure time per plate. Compound dose-response curves were normalized to DMSO and empty well controls on each plate. Quantitative drug activity data from dose-response curves was determined utilizing area Under the Curve (AUC) and Z-transformed AUC (Z-AUC, a mean-centering transformation applied to each individual cell-line screened).
Potency is the fitted concentration of half-maximal effect.

Compound	Potency	viability (% of control)
Nc1ccccc1NC(=O)c1ccc(CNc2nccc(-c3cccnc3)n2)cc1	1.86 µM (active)	
C[C@](N)(Cc1ccc(O)c(O)c1)C(=O)O		82.2% (inactive)
Cc1[nH]c(=O)c(C#N)cc1-c1ccncc1		99.5% (inactive)
OC[C@@H](O)[C@@H](O)[C@H](O)[C@@H](O)CO		96.9% (inactive)
CC(C)n1nc(-c2ccc3oc(N)nc3c2)c2c(N)ncnc21	0.0235 µM (active)	
COc1cc2nc(N3CCCN(C)CC3)nc(NC3CCN(Cc4ccccc4)CC3)c2cc1OC	7.42 µM (active)	
O=C(O)CSCC(=O)NC1CCSC1=O (stereo not given)		102% (inactive)
N#Cc1c(NC(=O)c2cccc3ccccc23)sc2c1CCCC2	0.372 µM (active)	
c1ccc(CNc2nc(NCc3ccccc3)c3ccccc3n2)cc1	9.34 µM (active)	
CCNC(=O)c1cc2c(-c3cc(OCCN4CCCC4)c(Cl)cc3Cl)nc(N)nc2s1	1.82 µM (active)	
COCCCN1CCC(NC(=O)c2cc(Cl)c(N)c3c2OCC3)CC1		107% (inactive)
c1cc(-c2cnn3cc(-c4ccc(N5CCNCC5)cc4)cnc23)c2cccnc2c1	11.8 µM (active)	
Cc1cc(O)c2c(c1)C(=O)c1cccc(O)c1C2=O		113% (inactive)
O=C(Nc1nnc(-c2ccco2)o1)c1cc(-c2ccccc2)nc2ccccc12	10.5 µM (active)	
CC(C)Cn1cnc2c(N)nc3ccccc3c21		108% [at 15.6 µM] (inactive)
CCN(CC)CCCCNc1ncc2cc(-c3cc(OC)cc(OC)c3)c(NC(=O)NC(C)(C)C)nc2n1	8.33 µM (active)	
N=c1ccn2c(n1)O[C@H]1[C@@H](O)[C@@H](CO)O[C@H]12	0.235 µM (active)	
CCCc1cc(=O)[nH]c(=S)[nH]1		101% (inactive)
COc1cc(CNC(=O)CCCC/C=C/C(C)C)ccc1O	6.61 µM (active)	
Cc1cn([C@@H]2C[C@@H](O)[C@H](CO)O2)c(=O)[nH]c1=O		89.9% (inactive)

Compound	Potency	viability (% of control)
C=CC(=O)Nc1cccc(Nc2nc(Nc3ccc(OCCOC)cc3)ncc2F)c1	1.86 µM (active)	
CCc1cc(C(N)=S)ccn1		108% (inactive)
COC(=O)Nc1ccc(-c2nc(N3CCOCC3)c3cnn(C4CCN(C(=O)OC)CC4)c3n2)cc1	0.742 µM (active)	
NC[C@H](O)c1ccc(O)c(O)c1		94.4% (inactive)
COc1ccc2cccc(CCNC(C)=O)c2c1		105% (inactive)
CC(C)Cc1ccc(C(C)C(=O)O)cc1 (stereo not given)		107% (inactive)
O=C(NCC1CCCCN1)c1cc(OCC(F)(F)F)ccc1OCC(F)(F)F (stereo not given)		106% (inactive)
Clc1ccccc1C(c1ccccc1)(c1ccccc1)n1ccnc1	18.6 µM (active)	
CC(=O)O[C@]1(C(C)=O)CC[C@H]2[C@@H]3C[C@H](C)C4=CC(=O)CC[C@]4(C)[C@H]3CC[C@@]21C	8.33 µM (active)	
CCOC(=O)O[C@]1(C(=O)OCCl)CC[C@H]2[C@@H]3CCC4=CC(=O)C=C[C@]4(C)[C@H]3[C@@H](O)C[C@@]21C		82.2% (inactive)
O=C(O)[C@H](Cc1c[nH]c2ccccc12)N1C(=O)c2ccccc2C1=O		58.5% (inactive)
NC(=O)Nc1cc(-c2cccc(F)c2)sc1C(=O)N[C@H]1CCCNC1	0.468 µM (active)	
C=C1[C@H](CO)[C@@H](O)C[C@@H]1n1cnc2c(=O)[nH]c(N)nc21		113% (inactive)
CN(CCOc1ccc(CC2SC(=O)NC2=O)cc1)c1ccccn1 (stereo not given)		91.3% (inactive)
O=C1NC(=O)C(c2cnc3ccccn23)=C1c1cn2c3c(cccc13)CN(C(=O)N1CCOCC1)CC2	0.118 µM (active)	
NCCCC(O)(P(=O)(O)O)P(=O)(O)O		101% (inactive)
CC(C[N+](C)(C)C)OC(N)=O (stereo not given)		108% (inactive)
CC[C@@H](C)Nc1cc(C(=O)NC2CC3CCC(C2)N3c2ccc(C(=O)C3CC3)cn2)c(C)cc1C(N)=O (stereo not given in full)	0.148 µM (active)	
CN(C)C(=O)c1cc2cnc(Nc3ccc(N4CCNCC4)cn3)nc2n1C1CCCC1		88.7% (inactive)
CO[C@@H](C(=O)N1Cc2[nH]nc(NC(=O)c3ccc(N4CCN(C)CC4)cc3)c2C1)c1ccccc1	0.105 µM (active)	
